± gives the standard deviation of the averaged measurements. Over roughly 25,000 sequences, “ln(normalized median fluorescence intensity)” has its median near 10; the highest 2% begin near 12. This is one part of a sample in which the highest values are shown more often than they occur.
test system: PfAP2-G AP2 domain (GST-tagged); assay: gcPBM binding intensity (ln(normalized median fluorescence intensity)); higher = stronger DNA binding
Method in brief: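 Binding of GST-tagged P. falciparum DNA-binding domains, expressed in E. coli and used at about 25 μg on average, was carried out for 1 h in 1× PBS containing 1% milk, 0.2 mg/ml BSA, 0.5% salmon testes DNA and 0.03% Triton X-100. The target was an Agilent 4 × 180k array of primer-extended double-stranded 36-bp intergenic genomic probes plus negative controls, read with Alexa488 anti-GST antibody at 488 nm. Binding intensity is the highest Masliner-normalised natural-log median intensity across replicate spots of either probe orientation.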

Row | Sequence | gcPBM binding intensity (ln)
1 | TAGGTGTTAAAAAATACACACACAAAAAAAAAAAAA [CACACA_site7927] | 9.93 ± 0.45
2 | AGTCTGAATAAAATTACACACATATACAGATATATA [CACACA_site5054] | 9.8 ± 0.014
3 | AATAAATTCATGAATTGTACGTAATGATAACATGAA [XGTACX_site2591] | 11.3 ± 0.75
4 | AAATGTTAATAAAGGTGTACACAAAATAAAAAAAAT [XGTACX_site463] | 11.7 ± 0.71
5 | AATATTTATTTTACATGTACTTATTTTTCTTTTAAC [XGTACX_site3631] | 11.4 ± 0.88
6 | AATTTTTTTTTATTGTGTACTTATTTTTTTATATTT [XGTACX_site917] | 11.7 ± 0.88
7 | TAACATTAAAATAAAAGTACTTAATAATATTAAGTA [XGTACX_site5920] | 11.1 ± 0.87
8 | AAACTAACTCTAACATGTACATATATATATATATAT [XGTACX_site6949] | 11.1 ± 0.66
9 | TATAAATATAAATACTGTACATTATATTATATAATA [XGTACX_site2480] | 11 ± 0.71
10 | TGTACAAATATGTACACACACACATATTTATTTATA [CACACA_site6419] | 11.5 ± 0.95
11 | AAAAAAAAAAAATGTGCACACGCGTACAGACAAAAA [CACACA_site2005] | 11.8 ± 0.99
12 | AAATTGTAGCACCAAGCATGCTAAAAGGACATATGA [TGCATGCA_site717] | 10.8 ± 0.34
13 | TATATATATATAACAACACACACAGATCATAAAACT [CACACA_site8670] | 10.3 ± 0.27
14 | TAAATATTTTTTTAGACACACATATATCTATGATAT [CACACA_site1107] | 9.705 ± 0.049
15 | TAGTTAATATGAAAAAGTACACGTTTCAGTGAAAGT [XGTACX_site7402] | 11.7 ± 1
16 | AAAAATATATTATATGTACACACAAAATTAAGGGAT [CACACA_site8384] | 11.5 ± 0.83
17 | ACATATGACTATAATACACACTTGTATTATTAATAT [CACACA_site6951] | 9.98 ± 0.13
18 | AAAAAAAAAAAAAAAAGTACACATCATTTTATGAAA [XGTACX_site1402] | 11.7 ± 0.76
19 | TGATAACCAAAAAGGGGTACATACACAAAAAAATAC [XGTACX_site1254] | 11.7 ± 0.91
20 | TTATTTATTTTTATATGTACACAAAAAAAAAAAAAA [XGTACX_site1459] | 11.5 ± 1.1
21 | AAAAAATTCTGGTACTGTACACATTTTTTTAAATTT [XGTACX_site6904] | 11.7 ± 1
22 | GCCCCCTAAAAAATTACACACGAAAAAAATGAATTT [CACACA_site9128] | 11.7 ± 1.2
23 | GACATTTCTTGGGATACATGCATGTCCCAGAACAAA [TGCATGCA_site271] | 10.6 ± 0.4
24 | AAAAAAAATTAAATAAATAAATATACACATATATAT [GTGCAC_negctrl_site394] | 9.47 ± 0.26
25 | AAGATTAAACATTGCACACAGAAATATATTTTCTAT [CACACA_site2374] | 9.91 ± 0.099
26 | TTACAATAAATTATAGTGCAATATTTTATTTAATAT | 9.9 ± 0.26
27 | TTTTTATTTTTTAGTAGTACACACTTTTTGAACCTT [XGTACX_site1091] | 11.6 ± 0.97
28 | TTTTCCTTTCACAATGGTACACAAATATACATGCAA [XGTACX_site7244] | 11.2 ± 0.8
29 | TAAAATATTACGTGTACACATAAATAAAAATAAAAA [CACACA_site5066] | 11.8 ± 0.92
30 | TTCCATGTAGGACATGCATGCAGTTTTTAAAATATT [TGCATGCA_site481] | 11 ± 0.69
